Rows were chosen to be rich in hits. Some 6.9% of all compounds tested hit in one or more screens of this group.
JMJD2A Tudor: qHTS Assay for Inhibitors of JMJD2A-Tudor Domain; Lysine-specific demethylase 4A (Homo sapiens), O75164; AlphaScreen JMJD2A-Tudor / H3K4me3 peptide binding; Potency, µM (series often up to 114 µM), for the others: at the top dose activity change, negative = inhibition, hits mostly inhibitors; 390,000 tested, 4.4% active; AID 504339, 2011; note: % is set by controls: 0 for no effect and ±100 for the full control effect; nearly all actives have a fitted effect of over 50% in size
L3MBTL1 inh: qHTS Assay for the Inhibitors of L3MBTL1; Lethal(3)malignant brain tumor-like protein 1 (Homo sapiens), Q9Y468; AlphaScreen L3MBTL1–H3K9me1 peptide binding; Potency, µM (series often up to 57.1 µM), without a hit: at the top dose activity, negative = inhibition, actives largely listed as inhibitors; 230,000 tested, 0.66% active; AID 485360, 2010; note: % is set by controls: 0 for no effect and ±100 for the full control effect; nearly all actives have a fitted effect of over 60% in size
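First, the protein-peptide complex forms for 30 min at room temperature (L3MBTL1 50 nM, biotinylated H3K9me1 peptide 75 nM). Next, compounds are pin-transferred and incubated 30 min. Finally, AlphaScreen beads are added and read after 30 min.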
HP1b binding inh: HTS for Inhibitors of HP1-beta Chromodomain Interactions with Methylated Histone Tails; Chromobox protein homolog 1 (Homo sapiens), P83916; AlphaScreen HP1-beta / biotin-H3K9me3 peptide binding; Potency, µM (doses to about 114 µM), for the others: at the highest dose activity change, negative = inhibition, hits mostly inhibitors; 390,000 tested, 0.56% active; AID 540317, 2011; note: nearly all actives have a fitted effect of over 70% in size
Target sequence (P83916 whole entry, looked up): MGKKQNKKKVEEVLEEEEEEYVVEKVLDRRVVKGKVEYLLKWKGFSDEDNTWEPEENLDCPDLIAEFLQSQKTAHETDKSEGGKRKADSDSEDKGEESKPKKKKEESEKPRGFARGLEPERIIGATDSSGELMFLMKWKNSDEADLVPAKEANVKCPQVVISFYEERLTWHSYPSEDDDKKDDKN
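AlphaScreen: HP1-beta (50 nM) preformed 30 min with biotin-H3(1-18)K9me3 peptide (50 nM) in PBS pH 7.4, 0.01% Tween-20. Compound added for 30 min at RT, then streptavidin donor/nickel chelate acceptor beads (10 ug/mL) for 30 min.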
BAZ2B inh: qHTS Assay for Inhibitors of BAZ2B; Potency, µM (titrated, usually from 114 µM), for inactives: at the highest dose activity change, negative = inhibition, actives largely listed as inhibitors; AlphaScreen BAZ2B-H3K14Ac peptide displacement; 360,000 tested, 4.4% active; note: % is set by controls: 0 for no effect and ±100 for the full control effect; nearly all actives have a fitted effect of over 60% in size
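Protein-peptide AlphaScreen: BAZ2B 50 nM, b-H3K14Ac 50 nM, 1x PBS pH 7.4 + 0.01% Tween-20. Preincubation 30 min RT; cpd 30 min RT (top 110 uM); beads 20 min RT, light-protected.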
PLK1 PBD inh: qHTS for Inhibitors of PLK1-PDB (polo-like kinase 1 - polo-box domain): Primary Screen. Serine/threonine-protein kinase PLK1 (Homo sapiens), P53350. Plk1 PBD binding of FITC phosphopeptide, fluorescence polarization. Potency, µM, for inactives: max response, negative = inhibition, hits mostly inhibitors. 360,000 tested, 2.8% active. AID 720504, 2013; note: series mostly up to about 57 µM; % is set by controls: 0 for no effect and ±100 for the full control effect; nearly all actives have a fitted effect of over 65% in size
VDR inhibitor: Inhibitors of the vitamin D receptor (VDR): qHTS | AID 504847, 2011 | Potency, µM, for inactives: max response, negative = inhibition, actives largely listed as inhibitors | 400,000 tested, 0.93% active | VDR-SRC2-3 peptide fluorescence polarization, 2 h; note: % is set by controls: 0 for no effect and ±100 for the full control effect
Target sequence (P11473 whole entry, looked up): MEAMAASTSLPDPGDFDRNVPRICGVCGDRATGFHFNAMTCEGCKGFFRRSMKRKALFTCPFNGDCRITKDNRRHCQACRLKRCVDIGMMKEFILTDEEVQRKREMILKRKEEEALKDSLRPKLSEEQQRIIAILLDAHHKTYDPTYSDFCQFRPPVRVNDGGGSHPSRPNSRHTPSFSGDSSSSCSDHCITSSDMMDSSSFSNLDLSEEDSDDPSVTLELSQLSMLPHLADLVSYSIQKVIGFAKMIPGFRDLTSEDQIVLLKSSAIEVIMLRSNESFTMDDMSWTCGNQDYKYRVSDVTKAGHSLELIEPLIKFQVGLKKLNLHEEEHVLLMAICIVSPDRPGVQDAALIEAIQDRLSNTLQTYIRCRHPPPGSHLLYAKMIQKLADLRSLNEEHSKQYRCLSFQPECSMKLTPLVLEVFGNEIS
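Two reagent solutions held at 4 deg C in the dark were dispensed, compounds pinned at 23 nl, and the mixture incubated 2 h at room temperature. Read-out: fluorescence polarization of VDR–SRC2-3 peptide binding.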
Starred values were filed as active, the others as inactive; ? = inconclusive; · = no result given; [ ] = dose if it differs, or a comment. Calls come from the whole dose curve; as a rule, active = well fitted curve in the direction sought with a large enough effect; inconclusive = small, poorly fitted or top-dose-only effect, or another doubt; inactive = no such curve, though single readings can be large; an effect the other way counts as inactive or inconclusive. Potency is the fitted concentration of half-maximal effect.

SMILES	JMJD2A Tudor	L3MBTL1 inh	HP1b binding inh	BAZ2B inh	PLK1 PBD inh	VDR inhibitor
COc1ccc(N=C2NC(=O)S/C2=C\c2ccc(N(C)C)cc2)cc1	-30%	0%	-18%	-35%	?	-1%
Cc1ccccc1C(=O)NNC(=O)/C=C\C(=O)O	50µM*	-1%	-32%	0%	?	-20%
Cc1ccc(C)c(S(=O)(=O)N2C(=S)NC(=O)C2CC(C)C)c1 (stereo not drawn)	0%	·	48%	-38%	0%	14%
CCOc1ccccc1NC(=O)C1CCC(CNS(=O)(=O)c2ccc3c(c2)CCCC(=O)N3)CC1 (stereo not drawn)	-1%	·	41%	-2%	·	3%
COc1cc(C(=O)Nc2ccc(NC(=O)C(C)C)nc2)cc(OC)c1OC	-22%	·	26%	79µM*	-2%	-1%
CC(=O)Nc1ccccc1OCC(=O)NC1CCCCC1C (stereo not drawn)	-5%	12%	17%	5%	-8%	-10%
COc1cc2c(cc1[N+](=O)[O-])-c1ccc([N+](=O)[O-])cc1C2=NNC(N)=S	·	·	·	·	9.5µM*	·
COc1ccc(OC)c(NC2=C(Cl)C(=O)N(Cc3ccccc3)C2=O)c1	14µM*	?	?	22µM*	2%	-11%
Cc1cccc(C(=O)N2CCc3cc(CNC(=O)c4ccc(Br)o4)ccc32)c1	-29%	·	4%	-24%	·	15%
CCOc1cc(/C=N/Nc2nncc(-c3ccccc3)n2)ccc1O	?	-3%	?	-3%	15µM*	-11%
Cc1ccc(NC(=O)CN2CCN(Cc3ccccc3)CC2)c(Br)c1	7.1µM*	-17%	?	7%[0.457 µM]	5%	0%
COc1ccc(N(C(=O)Cc2cccs2)C2C=CS(=O)(=O)C2)cc1 (stereo not drawn)	-25%	-20%	13%	?	-7%	-2%
O=[N+]([O-])c1cccnc1N1CCC(c2cc(-c3ccc(Cl)cc3)n[nH]2)CC1	25µM*	·	?	50µM*	-4%	2%
Cc1cc(OC(=O)c2ccccc2C(F)(F)F)c([N+](=O)[O-])c(=O)[nH]1	-26%	3%	52%	?	-3%	8%
COc1ccc(OCC(=O)NC(=S)Nc2ccc3c4c(cccc24)CC3)cc1	-19%	5%	29%	-20%	-7%	-2%
O=C(COC(=O)c1ccc(F)cc1Cl)NCc1ccco1	50µM*	?	?	50µM*	-28%	6%
N#Cc1c(/N=C/C=C/c2ccccc2)sc2c1CCCC2	45µM*	-10%	18µM*	22µM*	9.5µM*	?
COC(=O)C(Cc1ccc(O)cc1)NC(=O)C(C)NC(=O)c1ccc(C(C)(C)C)cc1 (stereo not drawn)	-17%	·	-9%	-10%	-14%	-14%
Cc1ccc(S(=O)(=O)N2CCOCC2)cc1NC(=O)CNCc1ccc(Cl)cc1Cl	-17%	-3%	29%	·	-4%	-5%
O=C(O)c1cccc(NC(=S)N/N=C/c2ccccc2OCc2cccc(Br)c2)c1	50µM*	-11%	?	45µM*	?	?
CCOC(=O)C1=C(Cn2cnc3ccccc32)NC(=O)NC1c1ccc(Cl)cc1 (stereo not drawn)	-3%	·	23%	-23%	0%	?
O=C(Nc1nnc(-c2cccs2)o1)c1ccco1	45µM*	·	45%	35µM*	5%	2%
Cc1ccc(C(=O)Nc2sc3c(c2C(=O)O)CCCC3)o1	-3%	·	19%	-33%	-7%	-26%
Cc1ccc(CNC(=O)c2ccc3nc(SCc4ccc(F)cc4)[nH]c3c2)cc1	7.9µM*	·	?	40µM*	·	-2%
Cc1ccc(NC2CCCN(C(=O)c3cc4ncccn4n3)C2)cc1C (stereo not drawn)	-28%	·	52%	-9%	-8%	4%
SMILES	JMJD2A Tudor	L3MBTL1 inh	HP1b binding inh	BAZ2B inh	PLK1 PBD inh	VDR inhibitor
CN(Cc1ccccc1)C1=CC(=[N+]2CCCCC2)CC(C)(C)C1	-11%	·	17%	?	-1%	3%
COC(=O)c1ccc(=O)c2nc3/c(=C/O)c(O)cc(=O)c3[nH]c12	0.63µM*	·	-69%	0.71µM*	19µM*	-11%
COC(=O)Cc1n[nH]c(=O)c2ccccc12	-1%	·	26%	-3%	1%	3%
CN1CCN(c2nnc(-c3ccc(F)cc3)c3ccccc23)CC1	?	·	-19%	-28%	-8%	0%
CC(C)(C)OC(=O)n1cccc1/C=C1\c2ccccc2C(=O)N1c1ccccc1	63µM*	·	-37%	·	-13%	-11%
CC(=O)Nc1ccc(C(=O)Nc2cccc(S(=O)(=O)N(C)c3ccccc3)c2)cc1	-23%	-4%	13%	-19%	-10%	-13%
CCOC(=O)C1=C(c2ccccc2)N=c2s/c(=C\c3ccco3)c(=O)n2C1c1cccs1 (stereo not drawn)	25µM*	22%	-35%	11µM*	-3%	9%
COc1ccc(OC)c(-c2csc(-c3c(N)c(C(=O)c4ccc(Cl)cc4)n4ccccc34)n2)c1	-10%	·	21%	5%	·	1%
O=C(O)CCN1C(=O)/C(=C/c2ccc(-c3nc4ccccc4s3)o2)SC1=S	6.3µM*	-19%	?	3.5µM*	9.5µM*	?
OCCOCCN1CCN(C2=Nc3ccccc3Sc3ccccc32)CC1	-22%	·	15%	0%	-17%	-11%
N#Cc1cccc(NC(=S)Nc2ccccc2)c1	-9%[57.1 µM]	1%	1%	5%	13µM*	-18%
CN(CC(=O)Nc1cccc(F)c1)CC(=O)Nc1ccccc1Oc1ccccc1	10µM*	·	?	25µM*	-11%	-10%
Cc1ccc(C(=O)NC(=S)NNC(=O)COc2ccc([N+](=O)[O-])cc2)cc1	25µM*	·	-19%	3%	?	-17%
C/C=C/c1ccc2oc(-c3ccc(O)cc3)c(C)c2c1	·	·	·	·	·	7%
Fc1ccc(N2CCN(c3ncnc4[nH]ncc34)CC2)cc1	-17%	·	5%	1%	·	5%

Screening data from PubChem BioAssay.
